mIDH1 inhibitor = inhibitors of human mutant IDH1 R132H | O75874 | IDH1-R132H enzyme, NADPH consumption, diaphorase/resazurin fluorescence | Potency, µM (highest dose often 76.6 µM), hits mostly inhibitors | hit rate 0.093% among 390,000 | AID 602179; also: nearly all actives have a fitted effect of over 65% in size
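IDH1-R132H (0.5 ug/mL) preincubated 30 min with compound, then NADPH (0.016 mM) and alpha-KG (2 mM) added; 80 min at RT, pH 7.5. Remaining NADPH coupled via diaphorase/resazurin to fluorescence (540/590 nm); concentration-response curves normalized to no-enzyme control.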
rTrxR1 inhibitor = blocks rat thioredoxin reductase 1; hit rate 1% among 390,000; recombinant rTrxR1, NADPH fluorescence consumption, selenite substrate; Potency, µM (doses to about 114 µM), most hits filed as inhibitors; also: nearly all actives have a fitted effect of over 65% in size
Target sequence (O89049 whole entry, looked up): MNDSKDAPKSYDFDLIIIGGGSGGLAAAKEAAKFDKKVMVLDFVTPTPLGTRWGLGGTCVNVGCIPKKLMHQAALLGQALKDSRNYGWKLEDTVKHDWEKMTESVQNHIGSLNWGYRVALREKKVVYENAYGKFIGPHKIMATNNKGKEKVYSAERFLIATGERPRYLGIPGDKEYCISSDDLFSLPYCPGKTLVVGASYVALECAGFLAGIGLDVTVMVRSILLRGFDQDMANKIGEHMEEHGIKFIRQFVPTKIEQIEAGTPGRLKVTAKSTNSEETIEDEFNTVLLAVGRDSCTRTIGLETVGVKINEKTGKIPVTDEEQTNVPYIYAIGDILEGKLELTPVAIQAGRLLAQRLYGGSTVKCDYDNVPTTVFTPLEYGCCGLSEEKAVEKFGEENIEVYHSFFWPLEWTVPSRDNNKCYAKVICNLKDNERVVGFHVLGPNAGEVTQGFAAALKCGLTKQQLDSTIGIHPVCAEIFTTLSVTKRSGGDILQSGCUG
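Rat TrxR1 (90 nM in the dispensed reagent) was pre-reduced with 400 uM NADPH for 5 min at room temperature, then incubated with compound for 15 min. After 400 uM selenite was added, NADPH fluorescence (Ex 340/Em 450 nm) was followed for 8 min.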
Giardia kill = kills Giardia lamblia | Giardia lamblia trophozoite viability | activity change, % at 7.66 µM, hits read low | hit rate 0.15% among 340,000 | AID 540267; in the data active = activity change below about -80%; inconclusive = between about -30% and that limit;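 also: parasites exposed to compound for two days anaerobically before the ATP read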
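Trophozoite viability was measured as ATP-dependent luminescence, read 15-30 min after reagent addition. Before that, parasites at 100 cells/well were exposed to compounds for 48 h, anaerobically, at 37 deg C.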
IL-2 act = activators of IL-2; IL-2 activation reporter assay, cell-based qHTS; stimulated with anti-CD3/CD4/CD28 beads; in transgenic mouse T cells; activation, % (series mostly up to about 46 µM); hit rate 0.065% among 360,000; in the data active = activation above about 50%; inconclusive = mostly about 30% to 49%
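Screening format: compound pinned onto unstimulated transgenic mouse T cells, 60 min incubation, then anti-CD3/anti-CD4/anti-CD28 bead stimulation for 18 hours at 37 degrees C, followed by EGFP and DsRed detection.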
BRCA1 expr act = activators of BRCA1 expression. MCF7-BRCA1-FFLuc reporter, luminescence, 48 h; response scale: scaled: vehicle 0%, 10 µM genistein 100%. Potency, µM (highest dose often 46.1 µM), actives largely listed as activators. hit rate 1.1% among 380,000; also: nearly all actives have a fitted effect of over 80% in size
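MCF7-BRCA1-FFLuc cells, 2000/well in phenol-red-free MEM, attached 2 h then treated 48 h at 37 C. Luciferase luminescence read 15 min after reagent; normalized to genistein maximum activation (10microM) and DMSO, concentration-response fitted.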
TrxR1 substrate = substrates of rat thioredoxin reductase 1. purified TrxR1 substrate turnover, NADPH consumption readout. hit rate 0.01% among 390,000. Potency, µM (series often up to 114 µM). O89049; also: nearly all actives have a fitted effect of over 50% in size
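Rat TrxR1, dispensed at 90 nM, was prereduced with 400 uM NADPH (final) for 5 min at ~22 deg C, then incubated with compound 15 min before 400 uM selenite. A first-read NADPH fluorescence drop versus no-compound background flagged substrates.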
Of the large screens only hits and unclear results are named; the others gave an inactive call. Only some compounds are listed: those with a hit (about 2.2% of all), similar ones and a draw of the others. Unless noted, calls follow the shape of the dose curve; as a rule, active = well fitted curve in the direction sought with a large enough effect; inconclusive = small, poorly fitted or top-dose-only effect, or another doubt; inactive = no such curve, though single readings can be large; an effect the other way counts as inactive or inconclusive.

COc1ccc(N2CC(C(=O)Nc3nnc(SCC(=O)NCc4ccco4)s3)CC2=O)cc1 (stereo not given)	rTrxR1 inhibitor inconclusive
CC1=CC(=C2C(=O)c3ccccc3C2=O)C=C(C)N1C	none
Cc1nn(CCC(=O)Nc2ccc(Cl)cc2)c(C)c1S(=O)(=O)N1CCCCC1	none (no result: Giardia kill, IL-2 act, BRCA1 expr act)
O=C(Cc1ccc(Br)cc1)NC1CCCCC1	none
O=C1c2ccccc2-c2c1cccc2C(=O)N1CCN(C(=O)c2ccco2)CC1	rTrxR1 inhibitor 32µM
C/C(=N\NC(=O)c1ccoc1C)c1ccccc1	BRCA1 expr act 4µM
O=S(=O)(c1ccc2c(Cl)cccc2c1)N1CCN(c2nc(-c3cccs3)nc3ccccc23)CC1	none (no result: mIDH1 inhibitor, IL-2 act)
Cc1ccc(-c2nn(CCC#N)cc2C=C(C#N)C#N)cc1	rTrxR1 inhibitor 7.94µM
CC1CCN(CC[S-])CC1.O.O.[Cl][Pt]	rTrxR1 inhibitor 1.41µM (no result: mIDH1 inhibitor, Giardia kill, IL-2 act)
O=C(c1cc(-c2ccccc2O)on1)N1CCc2ccccc2C1	BRCA1 expr act 10µM
Cc1ccccc1C(=O)Nc1ccc2c(c1)nc(CCNC(=O)c1ccco1)n2C	none
Cc1ccc(NC(=O)Nc2cn(CC(C)C)c(=O)c3ccccc23)cc1N(C)C	none (no result: Giardia kill, IL-2 act)
O=C(NCCc1nc2ccccc2n1CCOc1ccc2ccccc2c1)C1CCCCC1	none (no result: mIDH1 inhibitor, IL-2 act)
Cn1c(CCNC(=O)c2ccco2)nc2cc(NC(=O)c3ccccc3Cl)ccc21	BRCA1 expr act 8.91µM
COc1cc(C2C(=O)N(C3CCCCC3)CC(=O)N2Cc2ccc(C)cc2)ccc1OC(C)C (stereo not given)	none (no result: Giardia kill, IL-2 act, BRCA1 expr act)
COc1cccc(NC(=O)CN(C)CC(=O)c2c(C)[nH]c3ccccc23)c1	rTrxR1 inhibitor 79.4µM
CN1CCc2nc(SCC(=O)Nc3ccc(OC(F)(F)F)cc3)c(C#N)c(-c3cccs3)c2C1	rTrxR1 inhibitor 10µM
CCCCC(=O)Nc1ccc(C(N)=O)cc1	none
Cc1ccc(S(=O)(=O)N2CCN(c3nc(C(N)=O)nc4ccccc34)CC2)cc1	none (no result: mIDH1 inhibitor, IL-2 act)
CCS(=O)(=O)c1ncc(Cl)c(C(=O)Nc2ccc(S(=O)(=O)N3CCC(C)CC3)cc2)n1	rTrxR1 inhibitor 8.9µM
COc1ccccc1C1N=C(c2ccccc2C)NO1 (stereo not given)	BRCA1 expr act 13µM
Cc1ccc(NC(=O)CC(=O)Nc2ccc(C)c(C)c2)cc1C	none
O=c1cc(-c2ccco2)oc2ccccc12	none
CCOC(=O)C1Nc2ccc(Br)cc2C2C=CCC12 (stereo not given)	rTrxR1 inhibitor 32µM
CCOc1ccc(N/C=C\C(=O)c2ccc3c(c2)OCO3)cc1	BRCA1 expr act 4.5µM
COc1cc2oc(=O)c(CC(=O)NCCc3ccccc3F)c(C)c2cc1OC	rTrxR1 inhibitor inconclusive (no result: Giardia kill, IL-2 act, BRCA1 expr act)
O=C(CSc1ccccc1Cl)c1ccco1	rTrxR1 inhibitor inconclusive
COc1cc2oc3ccc(C#Cc4ccccn4)cc3c(=O)c2cc1OC	none
O=C(CC1Sc2ncnn2C1=O)Nc1ccc(Br)cc1 (stereo not given)	rTrxR1 inhibitor 1.4µM
COc1cc(/C=c2\sc3nc(=O)c(-c4ccccc4)nn3c2=O)ccc1OCCC(C)C	IL-2 act 100
CCOC(=O)c1cccc(NC(=O)N2CC(CC)Sc3ccccc32)c1 (stereo not given)	none (no result: Giardia kill, IL-2 act, BRCA1 expr act)
CCOC(=O)C1Nc2ccc(C)cc2C2C=CCC12 (stereo not given)	rTrxR1 inhibitor 5.6µM
COCC(=O)N1c2nc(C(C)C)nn2C2(CCCCC2)[C@@H]2CCCC[C@@H]21	none (no result: Giardia kill, IL-2 act, BRCA1 expr act)
Cc1ccc(-n2ncc3c(N4CCCCC4)ncnc32)cc1	none (no result: Giardia kill, IL-2 act, BRCA1 expr act)
CCN(C(=O)c1ccc(C(=O)N(CC)c2ccccc2C)cc1)c1ccccc1C	none (no result: Giardia kill, IL-2 act, BRCA1 expr act)
Cc1ccc(Nc2ncccc2C(=O)O)cc1C	BRCA1 expr act inconclusive
CCN(CC)/[N+]([O-])=N/OCOC(=O)C(C)c1ccc(CC(C)C)cc1 (stereo not given)	none (no result: mIDH1 inhibitor, Giardia kill, IL-2 act)
ClCc1cc2ccccc2nc1Cl	none
CCC(=O)NC(=S)Nc1c(C)cc(Br)cc1C	rTrxR1 inhibitor 28.2µM
CCCCn1cc(S(=O)(=O)c2ccc(CC)cc2)c(=O)c2cc(F)c(N3CCCC(C)C3)cc21 (stereo not given)	none (no result: Giardia kill, IL-2 act, BRCA1 expr act)
